Assay results taken from the supplement of paper PMC6555819.

Columns and labels:
Test in all cases: PBM binding z-score (relative to random genomic background probes); higher = stronger binding; sequences stand for … in GC…GCGATTGACAGCGTAGAATGAAGG
[1] = system: FXR:RXRa (NR concentration 270 nM, RXRa partner concentration 90 nM)
Method in brief: (§1)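 Ligand-free nuclear receptor dimers were bound for 1 h to custom Agilent 4×180K protein-binding microarrays. Detection used antibodies against each partner (one per run). Binding z-scores rest on regression-normalized fluorescence, with random background probes as the reference.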

[2] = system: LXRa:RXRa (NR concentration 270 nM, RXRa partner concentration 90 nM)
Method in brief: as §1

[3] = system: LXRa homodimer (NR concentration 270 nM)
Method in brief: as §1

[4] = system: LXRb:RXRa (NR concentration 270 nM, RXRa partner concentration 90 nM)
Method in brief: as §1

[5] = system: LXRb homodimer (NR concentration 270 nM)
Method in brief: as §1

[6] = system: PPARa:RXRa (NR concentration 270 nM, RXRa partner concentration 90 nM)
Method in brief: as §1

[7] = system: PPARg:RXRa (NR concentration 180 nM, RXRa partner concentration 90 nM)
Method in brief: as §1

[8] = system: PPARg:RXRa 270nM:90nM, anti-RXR (NR concentration 270 nM, RXRa partner concentration 90 nM)
Method in brief: as §1

[9] = system: PPARg:RXRa 30nM:10nM, anti-RXR (NR concentration 30 nM, RXRa partner concentration 10 nM)
Method in brief: as §1

[10] = system: PPARg:RXRa 90nM:30nM, anti-RXR (NR concentration 90 nM, RXRa partner concentration 30 nM)
Method in brief: as §1

[11] = system: PPARg:RXRa DBDmut IVT, anti-RXR (DBD mutation: RXRa K156A/R161A, NR concentration 270 nM, RXRa partner concentration 90 nM)
Method in brief: as §1

[12] = system: PPARg:RXRa IVT, anti-PPARg (NR concentration 270 nM, RXRa partner concentration 90 nM)
Method in brief: as §1

[13] = system: PPARg DBDmut:RXRa IVT, anti-PPARg (DBD mutation: PPARg1 K132A/R137A, NR concentration 270 nM, RXRa partner concentration 90 nM)
Method in brief: as §1

[14] = system: PPARg DBDmut IVT, anti-PPARg (DBD mutation: PPARg1 K132A/R137A, NR concentration 270 nM)
Method in brief: as §1

[15] = system: PPARg homodimer (NR concentration 180 nM)
Method in brief: as §1

[16] = system: PXR:RXRa (NR concentration 270 nM, RXRa partner concentration 90 nM)
Method in brief: as §1

[17] = system: PXR homodimer (NR concentration 270 nM)
Method in brief: as §1

[18] = system: RARa:RXR (NR concentration 270 nM, RXRa partner concentration 90 nM)
Method in brief: as §1

[19] = system: RARa homodimer (NR concentration 270 nM)
Method in brief: as §1

[20] = system: RARb:RXRa (NR concentration 270 nM, RXRa partner concentration 90 nM)
Method in brief: as §1

Row | Sequence | PBM binding z-score [1] | PBM binding z-score [2] | PBM binding z-score [3] | PBM binding z-score [4] | PBM binding z-score [5] | PBM binding z-score [6] | PBM binding z-score [7] | PBM binding z-score [8] | PBM binding z-score [9] | PBM binding z-score [10] | PBM binding z-score [11] | PBM binding z-score [12] | PBM binding z-score [13] | PBM binding z-score [14] | PBM binding z-score [15] | PBM binding z-score [16] | PBM binding z-score [17] | PBM binding z-score [18] | PBM binding z-score [19] | PBM binding z-score [20]
1 | CTTACTGGGCCATTCAGAGGTCATTGATCATATG | 3.23 | 4.72 | 6.7 | 4.11 | 0.985 | 4.48 | 4.03 | 4.43 | 2.21 | 3.71 | 6.81 | 6.21 | 0.768 | 1.22 | 2.09 | 4.88 | 2.99 | 4.16 | 0.436 | 3.23
2 | CGTCCAAGGTTAGCAGGTCAGTGAAAGCGACGTG | 1.34 | 1.26 | -0.0811 | 0.92 | -0.45 | 2.44 | 1.18 | 2.08 | -0.171 | 1.04 | 2 | 2.5 | -0.8 | -0.782 | 1.06 | 1.18 | -0.346 | 2.01 | -0.223 | 3.08
3 | ATACCAAGGTGATCGAGAGGTCGTTGATACTAAC | 1.97 | 1.51 | 0.71 | 1.37 | 0.0291 | 1.72 | 0.979 | 1 | 0.238 | 0.545 | 0.406 | 1.39 | 0.441 | 0.884 | 1.08 | 2.91 | 1.12 | 2.04 | 0.692 | 1.56
4 | CGAACGAGGACATGAGTTGATAGCAAATGCCGAT | 0.0885 | -0.189 | -0.104 | -0.698 | -0.657 | -0.417 | 0.982 | 0.127 | 0.435 | 0.242 | 0.314 | 0.0195 | 0.334 | -0.107 | 0.0836 | -0.249 | 0.0683 | -0.232 | 0.565 | 0.496
5 | CAAACTAGGCCAAAGGTCAAAGTCGAGCCAACCA | 6.1 | 5.86 | 4.2 | 5.75 | 2.08 | 7.88 | 12.3 | 10.6 | 11 | 11.5 | 7.14 | 7.78 | 2.58 | 1.59 | 2.88 | 5.56 | 0.846 | 6.35 | 0.602 | 5.26
6 | AGTCAAAGTCCATCTAGGTAACGTAAGATATGCT | 0.0265 | -0.375 | 0.0157 | -0.0801 | -0.0793 | 0.13 | 0.685 | 0.325 | 0.277 | 0.00564 | 0.353 | 2.15 | 1.24 | 0.675 | -0.173 | -0.246 | 0.131 | 0.0232 | 0.0654 | 1.37
7 | CCGACTGGGGCATGAGGTTACCATAAGCCAGCCC | 0.319 | 1.56 | -0.254 | 0.386 | -1.09 | 1.72 | 2.04 | 2.41 | 0.402 | 1.62 | 3.01 | 3.6 | -1.07 | -0.773 | 0.383 | 0.287 | -0.219 | 1.06 | -0.49 | 1.42
